# Test system: FLT1
# Conditions: concentration: 1 μM, replicates: in singlicate; n = 1
# 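Also: KINOMEscan kinase panel screen.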
row,SMILES,%Inh [%]
1,O=C(Nc1cccc(-c2nn3ccccc3c2-c2ccnc(Nc3cccc(F)c3)n2)c1)c1c(F)ccc(F)c1Cl [GSK357952],89
2,O=C(Nc1ccccc1F)NC1CCN(c2ccnc(Nc3ccc(F)cc3)n2)CC1 [GSK1379800],29
3,O=c1[nH]cc(-c2ccc(N3CCOCC3)cc2)c2sc(-c3cn[nH]c3)cc12 [GSK2276055],0
4,COc1cccc(C(=O)Nc2cccc(Oc3ccc4nc(NC(=O)C5CC5)cn4n3)c2)c1,99.9
5,O=C(Nc1cccc(Oc2ccc3nc(NC(=O)C4CC4)cn3n2)c1)c1ccccc1C(F)(F)F,99.7
6,NCCCC(NC(=O)c1cc(Br)c(-c2ccnc3[nH]ccc23)s1)c1ccccc1.O=C(O)C(F)(F)F.O=C(O)C(F)(F)F (centres unmarked) [GSK1287544],60
7,COC(=O)Nc1nc2ccc(Oc3ccc(NC(=O)Nc4cc(C(F)(F)F)ccc4F)cc3)cc2n1C.Cl [GW692089],89
8,COc1cc(Nc2nccc(-c3c(-c4cccc(NC(=O)c5c(F)cccc5F)c4)nn4ncccc34)n2)cc(OC)c1OC [GSK327238],99.2
9,CN1CCN(CCCNc2nccc(-c3c(-c4ccc(F)cc4)nn4cc(C(F)(F)F)ccc34)n2)CC1 [GW621581],33
10,Cc1ccc(C)c(NC(=O)NC2CCN(c3ccnc(Nc4ccc(F)cc4)n3)C2)c1 (centres unmarked) [GSK1379720],9
11,Cc1cccc(Nc2nc(N[C@H]3CCNC3)ncc2C(N)=O)c1.Cl [GSK2197149],24
12,COc1ccc(Nc2nccc(NCCNC(=O)c3cc4ccccc4s3)n2)cc1 [GSK1379896],19
13,Nc1ncc(-c2cccnc2)c2scc(-c3ccc4c(c3)CCN4C(=O)Cc3ccccc3)c12 [GSK683281],47
14,Cl.Cl.NCC(NC(=O)c1cc(-c2ccccc2)c(-c2ccnc3[nH]ccc23)s1)c1ccccc1 (centres unmarked) [GSK1321561],10
15,Nc1ncc(-c2ccc3nccc(-c4ccncc4)c3c2)cc1S(=O)(=O)N1CCOCC1 [GSK1627798],22
16,CCn1c(-c2nonc2N)nc2c(C#CC(C)(C)O)ncc(OCCCCN)c21.O=C(O)C(F)(F)F.O=C(O)C(F)(F)F [GSK507274],23
17,Nc1n[nH]c2cnc(-c3ccccc3)cc12 [SB-642124],0
18,Cl.c1ccc(-c2ccc3c(Nc4ccc5[nH]ncc5c4)ccnc3c2)nc1 [GW440137],62
19,Nc1ncnc2c1nc(-c1ccccc1)n2-c1ccccc1 [SKF-97293],9
20,Cn1cc(-c2ccc3c(c2)CCN3C(=O)Cc2cccc(Cl)c2)c2c(N)ncnc21 [GSK2606590],59
21,COc1cccc(-c2ccc3c(NC(=O)C4CC4)n[nH]c3n2)c1 [SB-710903],8
22,CC(=O)N1CCN(c2ccc(Nc3nccc(-c4sc(C(C)C)nc4-c4cccc(NS(=O)(=O)c5cccc(Cl)c5)c4)n3)cn2)CC1 [GSK1660437],81
23,CC(C)(C)c1ccc2nccc(Nc3cccc(O)c3)c2c1 [GW856795],0
24,COc1cc2c(cc1OCCN1CCNCC1)ncc1c3ccc(C#N)cc3[nH]c21,6
25,O=C(Nc1cccc(-c2nn3ncccc3c2-c2ccnc(Nc3ccccc3)n2)c1)c1c(F)cccc1F [GSK198271],98.4

# Test system: FLT3-autoinhibited
# Conditions: concentration: 1 μM, replicates: in singlicate; n = 1
row,SMILES,%Inh [%]
1,FC(F)(F)c1ccc(/C=C/c2cncnc2Nc2ccc3[nH]c(Cc4ccccc4)nc3c2)cc1 [GW709199],0
2,CN(C)Cc1ccc(-c2ccc3c(Nc4ccc(Oc5ccccn5)cc4)ccnc3c2)o1 [GW567148],53
3,Cc1ccc(F)c(C(=O)Nc2cccc(-c3nn4ccccc4c3-c3ccnc(Nc4cccc(F)c4)n3)c2)c1F [GSK361061],0
4,Cc1occc1-c1ncc(OC[C@@H](N)Cc2c[nH]c3ccccc23)cc1-c1ccc2[nH]nc(C)c2c1.O=C(O)C(F)(F)F [GSK682037],0
5,CN(C)S(=O)(=O)c1cc(-c2ccc3nccc(-c4cccc(S(N)(=O)=O)c4)c3c2)cnc1N [GSK1669921],19
6,COCCOCCOc1cc2ncc3c4ccc(C#N)cc4[nH]c3c2cc1OC,90.1
7,COc1cccc(C2=C(Nc3ccc(Cl)c(C(=O)O)c3)C(=O)NC2=O)c1 [SB-390769],0
8,Oc1cc(Nc2ccnc3cc(I)ccc23)ccc1F [GW552771],0
9,Cc1ccc(S(=O)(=O)Nc2ccc(Nc3nccc(Nc4cccc5[nH]ncc45)n3)cc2)cc1 [GSK581271],0
10,Cc1ccc(C(=O)N2CC[C@@H](O)C2)cc1-n1c(C)cc(OCc2ccc(F)cc2F)c(Br)c1=O,0
11,COC(=O)Nc1nc2cc(Oc3ccc(NC(=O)Nc4cc(C(F)(F)F)ccc4F)cn3)ccc2[nH]1.Cl.Cl [GW681170],40
12,COc1cc(Nc2nccc(N3CCC(NC(=O)c4cc5ccccc5s4)C3)n2)cc(OC)c1OC (centres unmarked) [GSK1379760],3
13,O=C(Nc1cccc(-c2nn3ccccc3c2-c2ccnc(Nc3cccc(F)c3)n2)c1)c1c(F)ccc(F)c1Cl [GSK357952],15
14,O=C(Nc1ccccc1F)NC1CCN(c2ccnc(Nc3ccc(F)cc3)n2)CC1 [GSK1379800],0
15,O=c1[nH]cc(-c2ccc(N3CCOCC3)cc2)c2sc(-c3cn[nH]c3)cc12 [GSK2276055],11
16,COc1cccc(C(=O)Nc2cccc(Oc3ccc4nc(NC(=O)C5CC5)cn4n3)c2)c1,24
17,O=C(Nc1cccc(Oc2ccc3nc(NC(=O)C4CC4)cn3n2)c1)c1ccccc1C(F)(F)F,0
18,NCCCC(NC(=O)c1cc(Br)c(-c2ccnc3[nH]ccc23)s1)c1ccccc1.O=C(O)C(F)(F)F.O=C(O)C(F)(F)F (centres unmarked) [GSK1287544],6
19,COC(=O)Nc1nc2ccc(Oc3ccc(NC(=O)Nc4cc(C(F)(F)F)ccc4F)cc3)cc2n1C.Cl [GW692089],3

row,SMILES,%Inh [%]
1,COc1cc(Nc2nccc(-c3c(-c4cccc(NC(=O)c5c(F)cccc5F)c4)nn4ncccc34)n2)cc(OC)c1OC [GSK327238],0
2,CN1CCN(CCCNc2nccc(-c3c(-c4ccc(F)cc4)nn4cc(C(F)(F)F)ccc34)n2)CC1 [GW621581],0
3,Cc1ccc(C)c(NC(=O)NC2CCN(c3ccnc(Nc4ccc(F)cc4)n3)C2)c1 (centres unmarked) [GSK1379720],0
4,Cc1cccc(Nc2nc(N[C@H]3CCNC3)ncc2C(N)=O)c1.Cl [GSK2197149],82
5,COc1ccc(Nc2nccc(NCCNC(=O)c3cc4ccccc4s3)n2)cc1 [GSK1379896],0
6,Nc1ncc(-c2cccnc2)c2scc(-c3ccc4c(c3)CCN4C(=O)Cc3ccccc3)c12 [GSK683281],5
7,Cl.Cl.NCC(NC(=O)c1cc(-c2ccccc2)c(-c2ccnc3[nH]ccc23)s1)c1ccccc1 (centres unmarked) [GSK1321561],0
8,Nc1ncc(-c2ccc3nccc(-c4ccncc4)c3c2)cc1S(=O)(=O)N1CCOCC1 [GSK1627798],0
9,CCn1c(-c2nonc2N)nc2c(C#CC(C)(C)O)ncc(OCCCCN)c21.O=C(O)C(F)(F)F.O=C(O)C(F)(F)F [GSK507274],0
10,Nc1n[nH]c2cnc(-c3ccccc3)cc12 [SB-642124],0
11,Cl.c1ccc(-c2ccc3c(Nc4ccc5[nH]ncc5c4)ccnc3c2)nc1 [GW440137],2
12,Nc1ncnc2c1nc(-c1ccccc1)n2-c1ccccc1 [SKF-97293],14
13,Cn1cc(-c2ccc3c(c2)CCN3C(=O)Cc2cccc(Cl)c2)c2c(N)ncnc21 [GSK2606590],1
14,COc1cccc(-c2ccc3c(NC(=O)C4CC4)n[nH]c3n2)c1 [SB-710903],0
15,CC(=O)N1CCN(c2ccc(Nc3nccc(-c4sc(C(C)C)nc4-c4cccc(NS(=O)(=O)c5cccc(Cl)c5)c4)n3)cn2)CC1 [GSK1660437],9
16,CC(C)(C)c1ccc2nccc(Nc3cccc(O)c3)c2c1 [GW856795],64
17,COc1cc2c(cc1OCCN1CCNCC1)ncc1c3ccc(C#N)cc3[nH]c21,95.8
18,O=C(Nc1cccc(-c2nn3ncccc3c2-c2ccnc(Nc3ccccc3)n2)c1)c1c(F)cccc1F [GSK198271],0
